High-throughput results as filed in PubChem.
The list is not random: actives were taken first. Their share in the collection is about 4.4%.
SKKanGAS inh: SKKanGAS growth inhibition | S. pyogenes SKKanGAS, kanamycin growth, BacTiter-Glo, 6 h | inhibition, % at 7.5 µM | actives 1.3% (n = 300,000) | AID 1662;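 active = mean replicate score, as percent of positive control median, at least 50; inconclusive = mean below 50 but one replicate at or above 50; inactive = mean and every replicate below 50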;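 also: strain carries kanamycin resistance gene driven by streptokinase promoter and grows in 40 µg/ml kanamycin; loss of luminescence reflects streptokinase promoter inhibition or plain growth inhibition; 0% = median of DMSO wells and 100% = positive control at its reference dose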
tim10-1 inh: inhibits growth of tim10-1 mutant yeast | S. cerevisiae tim10-1 ts strain growth, BacTiter-Glo, 24 h | inhibition, % at 20 µM | actives 2.2% (n = 330,000) | AID 463190;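 active = inhibition of at least 40%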;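 also: mutant grown at 25 °C; 0% = DMSO wells with yeast and 100% = wells holding no yeast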
PfHsp90 yeast 2: reduces growth (ATP signal) of yeast expressing P. falciparum Hsp90; S. cerevisiae expressing PfHsp90, BacTiter-Glo ATP, 48 h; yeast lacking PDR1 and PDR3 efflux regulators; inhibition, % at 9.4 µM; actives 0.32% (n = 310,000); AID 504621;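 active = every replicate shows inhibition above about 80%, whatever the replicate mean, limit read from the data; inconclusive = mean inhibition reaches the set limit but some replicate falls short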;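 also: 0% = DMSO neutral controls and 100% = 20 µM radicicol positive controls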
TIM10 inh: growth inhibitors of TIM10 yeast strain; actives 1.4% (n = 330,000); S. cerevisiae TIM10 strain growth, BacTiter-Glo luminescence, 24 h; inhibition, % at 10 µM;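 active = inhibition of 40% or more at the single tested concentration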;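 also: wild-type TIM10 isogenic control strain grown at permissive 25 °C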
tim23-1 inh: inhibits growth of tim23-1 mutant yeast. S. cerevisiae tim23-1 growth, BacTiter-Glo luminescence, 24 h. inhibition, % at 20 µM. actives 1.3% (n = 330,000). AID 463212;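 active = growth inhibition of the mutant yeast at or above 50%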;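 also: temperature-sensitive mutant grown at 25 °C; plate controls were DMSO-treated mutant yeast for no effect and medium wells lacking yeast for full effect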
* marks the source's active call; other numbers are inactive results; u = inconclusive; x = no result shown.

SMILES	SKKanGAS inh	tim10-1 inh	PfHsp90 yeast 2	TIM10 inh	tim23-1 inh
CCN1CCN(C(=S)NC(=O)c2cccs2)CC1	-3.6	6.6	-15.9	0.6	-7.2
COc1ccc(O)c(C(=O)CC(=O)c2ccccc2C)c1	60.1*	-44.3	-14.7	5.2	21.6
O=C(NNC(=O)c1cc(-c2ccc(Cl)cc2)nc2ccccc12)c1csc(N2CCOCC2)n1	59.7*	14.8	x	5.8	19.1
COc1ccc(C(CC(=O)O)NC(=O)COc2cc(C)ccc2C)cc1OC (centres undefined)	-1.8	28.3	-8.3	2.2	9.0
COc1ccc(/C=C2\N=C(C)OC2=O)cc1[N+](=O)[O-]	4.0	22.3	1.7	17.1	18.0
O=C(C=Cc1ccccn1)c1ccccc1O	x	x	114.1*	x	x
CC[C@@]1(C(=O)OC)N[C@H](CN(C)C(=O)Nc2ccc(F)cc2)[C@@H]2C(=O)N(C)C(=O)[C@@H]21	x	-17.6	3.4	-2.4	-17.7
CC[C@H](C)[C@@H](CNC)NC[C@@H](Cc1ccc(O)cc1)NCC(C)(C)C	0.2	-0.9	5.3	6.7	-13.0
Cn1c(SCC(=O)NCCc2ccccc2)nnc1C1CCCCC1	-1.9	-8.0	-35.2	5.1	6.5
O=C(Nc1ccc(Cl)c(Cl)c1)C1CC(=O)N(c2ccc(Br)cc2)C1 (centres undefined)	53.9*	25.6	-35.7	29.0	45.8
O=C(Nc1ccccc1)Nc1cc(Cl)cc(Cl)c1	83.9*	-12.4	-8.0	1.4	-8.2
CC(C)CNC(=O)CN1c2cccc3cccc(c23)S1(=O)=O	-4.2	5.0	-10.1	3.6	22.6
O=C(CCC(=O)N1CCOCC1)NCCc1ccc(Cl)cc1Cl	38.7	6.5	22.8	5.8	9.1
O=c1c2ccccc2oc2cc(-c3ccc4[nH]ccc4c3)ccc12	57.2*	26.3	15.9	18.5	35.3
CC(C)(Oc1ccc(Cl)cc1)C(=O)Nc1ccc(S(=O)(=O)Nc2ncccn2)cc1	1.6	14.2	-3.4	1.5	-0.7
Fc1ccc(C(CCNCc2ccccn2)c2ccc(Cl)cc2)cc1 (centres undefined)	64.4*	35.0	-0.9	23.9	19.9
CC1CCc2ccccc2N1CC(=O)Nc1cccc(S(=O)(=O)N2CCCC2)c1 (centres undefined)	x	12.5	x	-3.5	8.4
COc1ccc(CN(C)C(=O)c2[nH]c(C)c(C(C)=O)c2C)cc1F	-7.1	6.9	5.2	-18.0	-1.8
Cc1cccc(C(=O)NNC(=O)C2CC2)c1	1.8	3.0	17.3	-8.4	2.8
O=C(Nc1nnc(-c2ccco2)o1)c1ccc(Cl)cc1	86.8*	30.8	-9.2	26.4	28.6
Oc1ccc(Cl)cc1Sc1cc(Cl)ccc1O	x	x	102.0*	x	x
COc1ccc(-c2cc(-c3ccc(OC)cc3)[nH]n2)cc1	12.3	19.0	-0.1	31.3	44.0
O=[N+]([O-])c1cnc(Nc2ccccc2)nc1Nc1ccccc1	-2.5	19.5	-7.1	-8.0	1.7
C=CCn1c(COc2ccccc2)nnc1SC(C)C(=O)N/N=C/c1cc(Cl)ccc1O (centres undefined)	104.6*	39.8	-12.9	38.1	43.5
Cc1ccc2cc(CN(c3cccc(C)c3C)S(=O)(=O)c3ccccc3)c(=O)[nH]c2c1	14.2	23.0	-22.6	6.4	18.7
SMILES	SKKanGAS inh	tim10-1 inh	PfHsp90 yeast 2	TIM10 inh	tim23-1 inh
O=C(NC(=S)Nn1cnc2c(cnn2-c2ccccc2)c1=O)c1ccc(Oc2ccccc2)cc1	89.3*	1.8	1.6	4.3	-5.8
CCS(=O)(=O)c1ncc(Cl)c(C(=O)Nc2ccc(S(=O)(=O)N(C)c3ccccc3)cc2)n1	-51.7	27.0	4.2	5.9	31.7
Cc1cc(C(=O)N/N=C/c2cc(Br)cc([N+](=O)[O-])c2O)c2ccccc2n1	105.8*	29.3	-2.5	25.0	36.4
Cc1ccc(S(=O)(=O)CCC(=O)OCCOc2cccc(Br)c2)cc1	x	8.8	-3.9	-14.0	41.3
CN(CC(=O)Nc1ccccc1Br)C(=O)CN1CCN(c2ccccc2Cl)CC1	x	-18.0	-4.4	-8.5	24.6
O=C(NC1=NCCS1)c1cc(-c2ccccc2)nn1-c1ccccc1	51.3*	18.4	x	23.5	-6.6
O=[N+]([O-])c1cccc2ccc(/C=C/c3ccc(Cl)cc3)nc12	3.1	20.5	6.3	2.9	1.3
O=C1NC(=S)/C(=C\c2ccc(-c3ccccc3Cl)o2)S1	114.4*	x	4.2	x	x
CC(/C=C1\SC(=S)N(NS(=O)(=O)c2ccccc2)C1=O)=C\c1ccccc1	57.3*	2.1	-23.9	2.6	41.0
Cc1ccc2c(c1)-c1nc3ccccc3cc1C2=NC1CCCCC1	x	x	26.1	x	x
O=C1S/C(=C\c2ccc(N3CCOCC3)o2)C(=O)N1Cc1ccc(F)cc1	x	32.8	12.6	18.6	17.2
Cc1ccsc1/C=C/c1ccc2cccc(O)c2n1	100.6*	24.0	-14.2	11.3	29.6
CCc1ccc(NC(=O)CCS(=O)(=O)c2ccc(Cl)cc2)cc1	-4.6	6.5	-1.4	18.0	27.3
CC(C)[C@@H](C(=O)NC1CCCC1)N1C(=O)N2CCc3c([nH]c4ccccc34)[C@@]2(C)C1=O	67.9*	25.6	-16.4	14.4	25.7
O=C(NCCc1ccccc1)c1ccc2c(=O)[nH]c3c(C(=O)NCC4CCCO4)sc(=S)n3c2c1 (centres undefined)	43.9	11.9	-32.9	6.8	20.4
COc1ccc(N2CCC(CNC(=O)Nc3ccc(OC)cc3OC)C2)cc1 (centres undefined)	1.4	5.7	-18.7	6.6	13.4
Cc1ccc(/C=C/C2=NN(Cc3ccc(Cl)c(Cl)c3)C(=O)CC2)cc1	53.6*	12.6	x	-16.7	-0.6
COc1ccc(-c2csc3ncnc(Cl)c23)cc1	3.6	35.7	11.8	-5.1	18.3
CCCCNC(=O)c1sc(=S)n2c1[nH]c(=O)c1ccccc12	53.8*	39.1	-0.6	20.0	27.4
COc1ccccc1CNC(=O)C(=O)c1cn(CC(=O)N2CCOCC2)c2ccccc12	7.7	4.7	7.6	4.2	1.5
CCC(=O)N1N=C(c2c(O)n(C)c(=O)n(C)c2=O)CC1c1ccccc1 (centres undefined)	75.1*	-11.1	-16.4	4.1	14.9
COc1ccc(/C=N/NC(=O)CCn2cnc(-c3ccccc3)c2-c2ccccc2)cc1	105.4*	32.6	15.7	29.8	32.5
Cc1cc(Cl)ccc1OC(C)C(=O)Nc1ccc(S(=O)(=O)Nc2cnc3ccccc3n2)cc1 (centres undefined)	66.6*	32.6	x	9.7	0.4
CCCOc1ccc(N2C(=O)CC(N3CCC(C(=O)OCC)CC3)C2=O)cc1 (centres undefined)	12.8	38.6	105.0*	37.7	38.2
O=C(COC(=O)CSc1ccc(Cl)cc1)NCCc1ccccc1	x	15.9	x	10.4	10.4
